The record followed here is PubChem BioAssay.

Active and inactive are the calls of the source.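 The calls were made as follows, unless noted: active = fluorescence slope after compound addition differing from the mean of all screened samples at 99.7% confidence, in either direction; inactive = the rest.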

The nature of test [1]: inhibitors of TNFa-induced NFkB p65 translocation, primary screen, imaging, HUVEC, MLSMR starter and 10KST1 sets (AID 438;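 active = inhibition above 20% together with a positive visual image hit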;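 also: compound added about 3h40 before a 20 min TNFalpha stimulation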;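 as to inhibition: signal is the nuclear over cytoplasmic p65 intensity ratio per well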). To be noted: HUVEC TNFa-induced p65 nuclear translocation; cell count: measured here: nuclei count (cytotoxicity indicator), at 2.08 µM; inhibition: at 2 µM, stronger effect = higher value, 0% TNFa-plus-vehicle, 100% no-TNFa wells.
Test [2] in a line: inhibitors of mutant huntingtin aggregation, primary screen, imaging, exon1htt(103Q)mCFP cells, high-content imaging (AID 483;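 active = visual image review flags a hit and inhibition of aggregation exceeds 20%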;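 also: compound exposure lasted 3 days before fixation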;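 as to nuclei count: percent of the per-plate median nuclei count of sample wells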). Conditions: exon1htt(103Q)mCFP cell line, aggregate imaging, at 2 µM; inhibition of aggregation: stronger effect = higher value; nuclei count: measured here: cell count, toxicity.
Test [3] is described as follows: inhibitors of E-selectin induction by TNFa, primary screen, imaging, HUVEC, immunofluorescence, MLSMR starter and 10KST1 sets (AID 487;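 active = visually confirmed hit in the image check and inhibition above 20%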;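 as to inhibition: signal is fraction of cell area covered by stained E-selectin grains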;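 as to nuclei count: 100% = median nuclei count of all wells on the same plate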). Conditions: HUVEC TNFalpha-induced E-selectin immunofluorescence imaging, at 2 µM; inhibition: stronger effect = higher value; nuclei count: measured here: cell number, toxicity.
Test [4] addresses Voltage-gated potassium channel subunit beta-2 (Rattus norvegicus) (UniProt P62483). The test is described as follows: KvBeta enzyme negative modulators, primary screen, biochemical, NADPH fluorescence (AID 622;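 active = fluorescence slope higher than the sample average by over 3 SD, cut at about -0.22 in these data, passing the limit was not always enough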;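 also: slope of raw intensity against log time taken from 70 to 1610 s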). To be noted: recombinant KvBeta, 4-cyanobenzaldehyde reduction, at 10 µM, stronger effect = higher value.
For test [5] the target is unchanged. As to the kind of experiment: KvBeta positive modulators, primary screen, biochemical, NADPH fluorescence (AID 623;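 active = NADPH fluorescence slope more negative than the mean of all samples by about 3 SD, 99.7% confidence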;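 also: fluorescence intensity change per second fitted from 20 to 320 s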). To be noted: Recombinant KvBeta, NADPH fluorescence decrease slope, 10 min; at 10 µM; stronger effect = lower value.
The target of test [6] is Alpha-2C adrenergic receptor (Homo sapiens) (UniProt P18825). As to the kind of experiment: modulators of alpha2C/GIRK thallium flux, primary screen, cell-based, HEK293 alpha2C/GIRK1/2 (AID 624).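 Also: slope of fluorescence ratio to pre-addition baseline per second over 15 to 24 s.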 To be noted: thallium flux BTC fluorescence, at 10 µM, actives lie on both sides.
Test [7] in a line: inhibitors of Sendai virus-induced IRF3 signaling, primary screen, TLR/RLR signaling modifier project, cell-based, Sendai virus stimulus, luciferase, 10K MLSCN set (AID 602276;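 active = inhibition at or above 50% at 10 µM; inactive = inhibition below 50%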;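 also: firefly luciferase from ISG56 promoter only with Renilla not read in this screen; 0% = Sendai virus plus DMSO and 100% = medium plus DMSO without virus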). Conditions: HEK293 RL24 IRF3 luciferase reporter, at 10 µM, stronger effect = higher value. For orientation: Reporter assays use an easily measured gene product as a stand-in for the process of interest.
Test [8] is described as follows: inhibitors of poly I:C-induced TLR3 signaling, primary screen, cell-based, poly I:C stimulus, luciferase, 10K MLSCN set (AID 602277;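 active = inhibition of the reporter signal at or above 50%; inactive = inhibition below 50%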). Conditions: HEK293-TLR3 RL24 IRF3 luciferase reporter, at 10 µM, stronger effect = higher value.

Chain of Alpha-2C adrenergic receptor (Homo sapiens) (P18825 whole entry, looked up): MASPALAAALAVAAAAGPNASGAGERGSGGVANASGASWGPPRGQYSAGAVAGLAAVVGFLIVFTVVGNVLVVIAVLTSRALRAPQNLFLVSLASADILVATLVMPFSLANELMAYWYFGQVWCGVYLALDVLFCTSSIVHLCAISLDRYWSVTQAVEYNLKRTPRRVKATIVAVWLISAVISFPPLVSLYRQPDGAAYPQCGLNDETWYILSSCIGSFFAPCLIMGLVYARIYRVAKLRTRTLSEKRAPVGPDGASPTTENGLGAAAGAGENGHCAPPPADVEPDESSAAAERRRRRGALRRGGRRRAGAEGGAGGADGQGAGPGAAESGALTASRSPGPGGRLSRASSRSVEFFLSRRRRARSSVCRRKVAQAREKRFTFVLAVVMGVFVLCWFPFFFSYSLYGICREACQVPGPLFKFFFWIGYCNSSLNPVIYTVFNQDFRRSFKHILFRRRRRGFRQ
Chain of Voltage-gated potassium channel subunit beta-2 (Rattus norvegicus) (P62483 whole entry, looked up): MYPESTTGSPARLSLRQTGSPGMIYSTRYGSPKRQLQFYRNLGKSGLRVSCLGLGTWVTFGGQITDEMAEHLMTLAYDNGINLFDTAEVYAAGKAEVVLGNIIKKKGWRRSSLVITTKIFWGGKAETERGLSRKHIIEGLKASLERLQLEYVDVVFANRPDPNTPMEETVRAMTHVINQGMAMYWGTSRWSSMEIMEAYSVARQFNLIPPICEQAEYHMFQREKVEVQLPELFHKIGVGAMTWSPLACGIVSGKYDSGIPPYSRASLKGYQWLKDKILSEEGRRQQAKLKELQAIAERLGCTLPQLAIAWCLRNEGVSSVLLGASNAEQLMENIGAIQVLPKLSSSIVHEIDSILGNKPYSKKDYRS

For `CCN1C(=C2C(=O)c3ccccc3C2=O)C=Cc2ccccc21`, the cell count in test [1] was found to be 347. For the same compound, the inhibition – broadly, the drop in the measured response relative to a control, in per cent – is 23.3% (active) in test [1], -27.1% (inactive) in test [3], -14.8% (inactive) in test [7] and -27.9% (inactive) in test [8]. The inhibition of aggregation in test [2] was -4% (inactive). Further, the nuclei count came to 107% in test [2] and 117% in test [3]. Besides, the fluorescence slope in test [4] was -0.284 (inactive). Besides, the NADPH fluorescence slope in test [5] was -1.4e-05 (inactive). The slope in test [6] was 0.00581 (inactive).

On to `COc1ccc(S(=O)(=O)NCC(c2cccnc2)N2CCN(C)CC2)cc1C` (centres undefined), for which the cell count in test [1] worked out at 600. Further, the inhibition in test [1] was -1.8% (inactive); in test [3], 2% (inactive); in test [7], 4.66% (inactive); in test [8], 29.1% (inactive). The inhibition of aggregation in test [2] was -1.7% (inactive). Also, the values for the nuclei count in test [2] and in test [3] were 84.8% and 105%, respectively. Further, the fluorescence slope in test [4] was -0.586 (inactive). Also, the NADPH fluorescence slope in test [5] is -1.6e-05 (inactive). In addition, the slope in test [6] was 0.00609 (inactive).

Regarding `CCCOC(=O)C1[C@H]2C(=O)N(CCCOC)C[C@]23C=C[C@H]1O3` (some centres undefined), the cell count in test [1] was 706. Besides, the inhibition was -12.9% (inactive) in test [1], -21.6% (inactive) in test [3], 11.7% (inactive) in test [7] and 15.6% (inactive) in test [8]. In test [2], the inhibition of aggregation is -14.9% (inactive). Further, the values for the nuclei count in test [2] and in test [3] were 112% and 118%, respectively. For the same compound, in test [4], the fluorescence slope is -0.605 (inactive). Moreover, in test [5], the NADPH fluorescence slope was 3.2e-05 (inactive). Further, the slope in test [6] was 0.00864 (inactive).

On to `CCC(OC(=O)c1cccs1)C(=O)NCc1ccco1` (centres undefined), for which the cell count in test [1] was determined as 404. Moreover, the inhibition in test [1] was 5.2% (inactive); in test [3], -72.5% (inactive); in test [7] it was 16.1% (inactive); in test [8], 25% (inactive). Further, in test [2], the inhibition of aggregation was 10.4% (inactive). The nuclei count was 90.1% in test [2] and 118% in test [3]. For the same compound, the fluorescence slope in test [4] was -0.44 (inactive). Moreover, the NADPH fluorescence slope in test [5] was -0.000112 (inactive). For the same compound, the slope in test [6] was 0.00455 (inactive).

On to `CCC(=O)N1CCN(c2nc(-c3ccccc3)c3c(c2C#N)CCCC3)CC1`, for which the cell count in test [1] amounted to 501. Moreover, the inhibition in test [1] is 6.3% (inactive); in test [3], -27.6% (inactive); in test [7], 13.4% (inactive); in test [8], 44.4% (inactive). Further, in test [2], the inhibition of aggregation is 0.7% (inactive). Also, the nuclei count in test [2] was determined as 98.3%; in test [3] it was 108%. Also, the fluorescence slope in test [4] is -0.317 (inactive). In addition, the NADPH fluorescence slope in test [5] was -8.2e-07 (inactive). In addition, the slope in test [6] was 0.00519 (inactive).

For the compound `Cc1oc(-c2ccccc2F)nc1CS(=O)(=O)CC(=O)N1CCCCCC1`, in test [1], the cell count stood at 712. For the same compound, the inhibition in test [1] was -1.1% (inactive); in test [3], -40.3% (inactive); in test [7], -6.49% (inactive); in test [8], 1.53% (inactive). Also, in test [2], the inhibition of aggregation was -22.4% (inactive). Also, the nuclei count in test [2] worked out at 116%; in test [3], 117%. In addition, the fluorescence slope in test [4] is -0.57 (inactive). Further, in test [5], the NADPH fluorescence slope was -9.9e-06 (inactive). Moreover, the slope in test [6] was 0.00627 (inactive).

As to `Cc1cc(NC(=O)CCCC(=O)Nc2ccc(F)cc2)no1`, the cell count in test [1] came out at 423. The inhibition in test [1] was -10.5% (inactive); in test [3], -43% (inactive); in test [7] it was 5.46% (inactive); in test [8], 34.4% (inactive). Moreover, the inhibition of aggregation in test [2] was 13.2% (inactive). In addition, the nuclei count in test [2] was 72.2%; in test [3] it was 107%. Further, the fluorescence slope in test [4] was -0.477 (inactive). The NADPH fluorescence slope in test [5] is 9.1e-07 (inactive). The slope in test [6] was 0.0057 (inactive).

`COc1cccc(CN=CC2=C(O)CC(C)(C)CC2=O)c1OC`: the cell count in test [1] came out at 326. Further, the inhibition in test [1] is -18.3% (inactive); in test [3], -1.5% (inactive); in test [7] it was 1.64% (inactive); in test [8], 3.58% (inactive). In test [2], the inhibition of aggregation was -1.8% (inactive). In addition, the nuclei count in test [2] came out at 99.6%; in test [3], 111%. Besides, the fluorescence slope in test [4] is -0.468 (inactive). The NADPH fluorescence slope in test [5] was 9.7e-05 (inactive). The slope in test [6] is 0.00629 (inactive).

On to `CC(=O)c1c(OC(=O)c2ccco2)c2ccccc2n1C`, for which the cell count in test [1] turned out to be 386. Besides, the inhibition was 1% (inactive) in test [1], -81.6% (inactive) in test [3], 12% (inactive) in test [7] and 1.24% (inactive) in test [8]. Further, the inhibition of aggregation in test [2] is 15.7% (inactive). The nuclei count was found to be 72.8% in test [2] and 101% in test [3]. The fluorescence slope in test [4] is -0.367 (inactive). The NADPH fluorescence slope in test [5] was -1.2e-05 (inactive). In addition, the slope in test [6] is 0.00641 (inactive).

Turning to `COc1cccc(C2CC(c3ccccc3)n3ncnc3N2)c1` (centres undefined), the cell count in test [1] came out at 564. The inhibition in test [1] is 4.1% (inactive); in test [3], 17.4% (inactive); in test [7], 5.93% (inactive); in test [8] it was 33.2% (inactive). Moreover, in test [2], the inhibition of aggregation was -12% (inactive). The nuclei count in test [2] worked out at 90.7%; in test [3], 82%. Moreover, the fluorescence slope in test [4] is -0.6 (inactive). For the same compound, in test [5], the NADPH fluorescence slope was -2.8e-05 (inactive). In addition, in test [6], the slope was 0.00718 (inactive).

For the compound `O=C(c1cccnc1NCc1ccccc1)N1CCOCC1`, the cell count in test [1] came to 616. The inhibition in test [1] was -26.5% (inactive); in test [3], -53.4% (inactive); in test [7], -13.7% (inactive); in test [8], -5.42% (inactive). Further, in test [2], the inhibition of aggregation was 5.4% (inactive). The nuclei count in test [2] was 114%; in test [3], 116%. The fluorescence slope in test [4] is -0.613 (inactive). Also, the NADPH fluorescence slope in test [5] was 2e-05 (inactive). Also, the slope in test [6] was 0.00541 (inactive).

Regarding `O=C(Nc1ccc(SC(F)F)cc1)c1ccc2nccnc2c1`, in test [1], the cell count is 823. The inhibition is -1.3% (inactive) in test [1], 55.1% (active) in test [3], -15% (inactive) in test [7] and -139% (inactive) in test [8]. Further, the inhibition of aggregation in test [2] is 14.5% (inactive). Further, the nuclei count in test [2] was 101%; in test [3] it was 95%. The fluorescence slope in test [4] is -0.39 (inactive). The NADPH fluorescence slope in test [5] was 2e-05 (inactive). In test [6], the slope was 0.00714 (inactive).

For the compound `O=C1NCC(COCc2ccccc2)O1` (centres undefined), the cell count in test [1] worked out at 432. The inhibition is -3% (inactive) in test [1], 25.1% (inactive) in test [3], 8.89% (inactive) in test [7] and 21% (inactive) in test [8]. Moreover, the inhibition of aggregation in test [2] was 21% (inactive). In addition, the nuclei count in test [2] is 87.4%; in test [3], 102%. Moreover, the fluorescence slope in test [4] is -0.496 (inactive). Also, the NADPH fluorescence slope in test [5] was -5.3e-05 (inactive). Besides, in test [6], the slope is 0.00525 (inactive).

As to `NS(=O)(=O)c1ccc(NC(=O)N[C@@H](Cc2ccccc2)C(=O)O)cc1`, in test [1], the cell count stood at 292. In addition, the inhibition was -0.8% (inactive) in test [1], 16.6% (inactive) in test [3], 10.6% (inactive) in test [7] and 16.6% (inactive) in test [8]. Also, the inhibition of aggregation in test [2] is 5.2% (inactive). Besides, the nuclei count in test [2] is 104%; in test [3] it was 99.7%. For the same compound, in test [4], the fluorescence slope was -0.485 (inactive). For the same compound, in test [5], the NADPH fluorescence slope is -4.3e-05 (inactive). For the same compound, the slope in test [6] was 0.00476 (inactive).
